Source: PubChem BioAssay
IL-1B inflam inh = inhibitors of inflammasome signaling (IL-1 beta secretion); THP-1 LPS/ATP IL-1B secretion, AlphaLISA, 16 h; stronger effect = lower value; activity change, % at 57.5 µM; 360,000 compounds, 4.7% hits; in the data active means activity change below about -50%; inconclusive means mostly about -30% to -49%
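THP-1 cells pretreated 1 hr with compounds (up to 57.5 uM final), then stimulated with LPS (250 ng/mL final) plus ATP (1.25 mM final); secreted IL-1B measured by AlphaLISA after 16 hr, decreased signal indicating inhibition.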
HT1080 IDH1KD tx = kills HT-1080 cells with IDH1 knockdown; HT-1080 IDH1 knockdown viability, ATP luminescence, 48 h; Potency, µM (series often up to 46.1 µM), for inactives: top-dose activity, negative = toxicity, most hits filed as cytotoxic; 360,000 compounds, 2% hits; AID 686971;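 further: potency means the concentration at half of the fitted maximal effect; 0% = DMSO wells and -100% = cell-free medium wells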
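After a 2 h attachment period, IDH1KD HT-1080 cells took pin-transferred compound for 48 h at 37 °C; ATP-based luminescence after 10 min room-temperature reagent incubation reported viability.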
KB-V1 MDR tox = kills drug-selected multidrug resistant KB-V1 cells | 400,000 compounds, 3.4% hits | KB-V1 MDR cells viability, CellTiter-Glo, 72 h | Potency, µM (titrated, usually from 46.1 µM), usual class: cytotoxic; further: potency means the concentration at half of the fitted maximal effect; nearly all actives have a fitted effect of over 60% in size
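Drug-selected KB-V1 cells, grown in DMEM lacking phenol red with 10% FBS, receive compound titrations; after three days at 37 degrees C, surviving cell ATP is quantified by CellTiter-Glo luminescence and responses normalized and curve-fitted.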
HT1080NT lethal = kills 2HG-producing HT-1080-NT fibrosarcoma cells; HT-1080-NT fibrosarcoma viability, CellTiter-Glo ATP luminescence, 48 h; Potency, µM (top dose mostly 46.1 µM), for the others: at the top dose activity, negative = less viability, actives largely listed as cytotoxic; 360,000 compounds, 1.6% hits; AID 686970;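 further: NT is the 2HG producing partner of a matched IDH1 knockdown line; potency means the concentration at half of the fitted maximal effect; 0% = DMSO-treated cells and -100% = media-only wells without cells; nearly all actives have a fitted effect of over 55% in size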
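Read-out is CellTiter-Glo luminescence after 10 minutes at room temperature, following 48 hours' compound treatment of HT-1080-NT cells (750 cells/well, RPMI, 5% FBS, 37 degrees C).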
KB-3-1 tox = kills parental KB-3-1 adenocarcinoma cells | KB-3-1 viability, CellTiter-Glo ATP luminescence, 72 h | Potency, µM (top dose mostly 46.1 µM), hits mostly cytotoxic | 400,000 compounds, 1.4% hits | AID 1347075; further: potency means the concentration at half of the fitted maximal effect; nearly all actives have a fitted effect of over 60% in size
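Here the drug-naive KB-3-1 line serves as comparator for MDR sub-line selectivity; cells received compound titrations, 72 h at 37 °C, then CellTiter-Glo readout.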
* = called active by the depositor; i = inactive; ? = inconclusive; nt = no result shown; [ ] = another dose, or the depositor's remark. Compounds with a hit are over-represented: about 8.8% of the library has one in this group of screens. Unless noted, the call rests on the fitted dose curve; in most records, active means well fitted curve in the direction sought with a large enough effect; inconclusive means small, poorly fitted or top-dose-only effect, or another doubt; inactive means no such curve, though single readings can be large; an effect the other way counts as inactive or inconclusive. Unless noted, on the % scale 0 is the no-effect control and ±100 the full control effect.

SMILES	IL-1B inflam inh	HT1080 IDH1KD tx	KB-V1 MDR tox	HT1080NT lethal	KB-3-1 tox
Nn1c(SCC(=O)N2CCN(S(=O)(=O)c3ccc(Cl)cc3)CC2)nnc1-c1cccs1	-12	-1%	i	-1%	i
O=C(NCCC1CCCCN1S(=O)(=O)c1ccc(F)cc1)C(=O)NCC1CCCO1 (stereo not given)	4	-9%	i	-3%	i
COc1cc(N=C2C(=O)N3c4c(cccc42)C(C)=CC3(C)C)cc(OC)c1	-14	-1%	?	1%	i
FC(F)(F)C(Oc1nc(Nc2ccc(Cl)cc2)nc(N2CCOCC2)n1)C(F)(F)F	-76*	-5%	i	?	i
CCCCN(CC)Cc1ccc(CNC(=O)Nc2ccc(F)cc2)o1	0	?	i	10µM*	i
C#CCOCCOCCOCCNc1nc(N2CCOCC2)nc(N2CCN(C(=O)CCCCCCCCCCNC(=O)[C@@H]([C@H](C)O)n3cc(C)nn3)CC2)n1	0	1%	i	-8%	i
CC1(C(=O)Nc2ccc(Cl)c(C(F)(F)F)c2)Cc2c(-c3ccccc3)ccnc2O1 (stereo not given)	-17	-5%	i	-3%	i
N#C/C(=C/c1ccc(-c2ccccc2[N+](=O)[O-])o1)C(N)=O	-9	14%	i	12%	i
Cc1cccc(C)c1-n1nnnc1C(c1ccnc2ccccc12)N1CCN(c2ccccc2F)CC1 (stereo not given)	23	13%	16µM*	19%	?
COc1ccc(C(=O)Cn2c(C)nc([N+](=O)[O-])c2Br)cc1	nt	?	i	?	?
CCOC(=O)CCC1(C(=O)OC)C(=O)CCCCCC=C1C(=O)OC (stereo not given)	-51*	-16%	i	0%	i
COCCNC(=O)c1cc2oc3ccccc3c2n1C	-1	-7%	23µM*	-3%	i
COc1cccc2c1OC[C@@H](CO)[C@H]2N(C)C(=O)Nc1ccc(Cl)cc1Cl	23	-15%	3.3µM*	0%	23µM*
COc1cc(C#N)c(NC(=O)CN2CCC(C(N)=O)CC2)cc1OC	18	6%	i	8%	i
CC(C)c1ccc([N+](=O)[O-])cc1S(=O)(=O)N1CCN(C)CC1	-11	-2%	i	-5%	i
CC1NC(=O)c2cc3ccccc3cc2-n2c1nc1ccccc1c2=O (stereo not given)	-4	5%	i	8%	i
CCn1c(SCC(=O)NC2CCCC2)nnc1-c1cccnc1	34	6%	?	4%	i
O=S(=O)(c1ccc(F)cc1)N1CCN(Cc2cc3c(cc2Br)OCCO3)CC1	-2	-1%	i	-3%	?
CC1(C)CC(=O)C(C(C2=C(O)CC(C)(C)CC2=O)c2ccc(Br)s2)C(=O)C1 (stereo not given)	-96*	?	21µM*	-27%	?
COc1ccc(/C=C/CN2CCCC(CO)(Cc3cccc(Cl)c3)C2)cc1 (stereo not given)	-78*	23µM*	i	?	?
O=c1[nH]c(=O)n(C(c2ccccc2)c2ccccc2)cc1Br	15	9%	i	0%	i
CC(C)N(Cc1nc(-c2ccccc2)no1)C(=O)CN1C(=O)c2ccccc2C1=O	0	-2%	10µM*	16%	i
COc1cc(SC)ccc1C(=O)NCCOc1c(C)cc(C)cc1C	0	?	21µM*	-24%	?
COc1cc(C2CC(=O)C3=C(C2)Nc2ncnn2C3c2cccs2)cc(OC)c1OC (stereo not given)	23	-15%	i	?	i
COc1cccc(OCC(O)CN2CCN(C)CC2)c1 (stereo not given)	-18	25%	i	25%	i
SMILES	IL-1B inflam inh	HT1080 IDH1KD tx	KB-V1 MDR tox	HT1080NT lethal	KB-3-1 tox
O=C(CSc1nc(C2CCCCC2)nc2ccccc12)NCc1ccco1	-82*	-17%	?	?	?
CCCCCNC(=O)c1[nH]c(C(F)(F)F)nc1-c1ccccc1	5	0%	i	4%	i
Cc1cc(C)c2sc(N(CCN(C)C)C(=O)CCS(=O)(=O)c3ccccc3)nc2c1	-14	-6%	i	-12%	?
c1ccc(Cn2nnc3c(N4CCCC4)ncnc32)cc1	-3	?	18µM*	-21%	i
CC(=O)Oc1ccc(N2C(=O)C3C(C2=O)C(C(=O)c2ccc(Cl)cc2)N2CCCC32)cc1 (stereo not given)	-101*	23µM*	?	?	18µM*
CN1N=C(C(C)(C)C)CC1=O	nt	18µM*	i	?	i
Cc1ccc(S(=O)(=O)Oc2ccccc2N2C(=O)C3CC=CCC3C2=O)cc1 (stereo not given)	19	-4%	8.2µM*	4%	i
CN(C(=O)C(C)(C)C)c1ccc(OCC(=O)N2CCc3ccccc3C2)cc1	-16	-29%	4.6µM*	?	?
CC(=O)Nc1ccc(NCCc2ccco2)cc1	14	8%	i	15%	i
COc1ccc(CN2CCC[C@]3(N[C@H](c4ccccc4)[C@@H]4C(=O)N(C)C(=O)[C@@H]43)C2=O)cc1	-3	15%	i	8%	i
Cc1cc2[nH]c3c4ccccc4nc(C)c3c2cc1C	-112*	?	?	15µM*	10µM*
CC(NCCS(=O)(=O)c1ccc(Cl)cc1)c1cccc(Cl)c1 (stereo not given)	-60*	-11%	?	-8%	i
Cc1c(NCc2cc(Cl)cc(Cl)c2O)c(=O)n(-c2ccccc2)n1C	-3	?	21µM*	?	i
Cc1ncc(CN2CCN(C(C)C)C(CCO)C2)s1 (stereo not given)	73	10%	i	7%	i
O=C(NCCCN=C1NS(=O)(=O)c2ccccc21)c1ccc(Cl)cc1	51	2%	i	-7%	i
C[C@H]1C=C(C(=O)NC2CC2)O[C@@H](OCc2ccc(CO)cc2)C1	33	8%	i	4%	i
CN(C)S(=O)(=O)c1ccc(N2C(=O)CC2(/C=C/c2ccccc2)C(=O)NC2CCCC2)cc1 (stereo not given)	-7	-9%	5.2µM*	2%	i
CCOC(=O)/C(=N/Nc1ccccc1)N1CCCc2ccccc21	-9	-1%	16µM*	-10%	i
COc1cccc(CN2CCN(S(=O)(=O)c3ccc(Br)cc3)CC2)c1	?	5%	?	0%	i
Clc1ccc(-c2nnc(-c3ccc(Br)cc3)c(N3CCSCC3)n2)cc1	-18	1%	i	0%	i
Cc1nnc(N/N=C/c2ccc([N+](=O)[O-])cc2)n1N	40	0%	i	9%	i
O=C(Cc1ccc(F)cc1)N/N=C/c1ccncc1	1	14%	i	5%	i
O=C(CSc1ccc(-c2cccs2)nn1)Nc1cccc(F)c1	nt	nt	i	nt	?
N=c1n(CC(=O)c2ccc([N+](=O)[O-])cc2)c2ccccc2n1Cc1ccc(Cl)cc1	-28	-3%	i	-4%	i
COc1ccc(N2CCN(C(=O)CCS(=O)(=O)c3cc4c(cc3Cl)NC(=O)CO4)CC2)cc1	nt	nt	i	nt	i
COc1ccc(C)cc1S(=O)(=O)n1cnc2ccccc21	5	-10%	?	1%	5.2µM*
